According to PubChem BioAssay AID1159580 (chemical genetic matrix, 2015):
The whole screen tested about 5,500 compounds, of which about 2,000 (36%) were called active. Another 18% or so got no clear call; they are omitted. Rule as the data show it: active = normalized growth mostly below about 0.91 (no sharp cut-off); inconclusive = no clear call, values can overlap the other calls; inactive = mostly above about 0.92. Some of the results follow.

Experiment: chemical genetic growth profiling, strain panel (AID 1159580);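 also: tested at 20 µM; growth read once vehicle control cultures reached saturation at 30 °C; 1 = growth at the plate median or of vehicle wells; lower values mean less growth of the strain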
Details: growth OD
[1] = S. cerevisiae deletion strains, locus YDL101C, strain DUN1, active compounds read low
[2] = S. cerevisiae deletion strains, locus YHR030C, strain SLT2, active compounds read low

Measured: normalized growth

O=C(NC1Cc2ccccc2C1)c1cncc(Br)c1
inactive: S. cerevisiae deletion strains, locus YAL013W, strain DEP1, active compounds read low 1 | S. cerevisiae deletion strains, locus YBR229C, strain ROT2, active compounds read low 0.992 | S. cerevisiae deletion strains, locus YCL061C, strain MRC1, active compounds read low 0.982 | [1] 1 | S. cerevisiae deletion strains, locus YDL134C, strain PPH21, active compounds read low 1.05 | S. cerevisiae deletion strains, locus YDR150W, strain NUM1, active compounds read low 0.937 | S. cerevisiae deletion strains, locus YEL061C, strain CIN8, active compounds read low 0.99 | S. cerevisiae deletion strains, locus YGR078C, strain PAC10, active compounds read low 0.994 | S. cerevisiae deletion strains, locus YGR229C, strain SMI1, active compounds read low 0.985 | [2] 0.848 | S. cerevisiae deletion strains, locus YHR087W, strain rtc3, active compounds read low 0.985 | S. cerevisiae deletion strains, locus YJL187C, strain SWE1, active compounds read low 1.01 | S. cerevisiae deletion strains, locus YJR043C, strain POL32, active compounds read low 0.994 | S. cerevisiae deletion strains, locus YJR075W, strain HOC1, active compounds read low 0.982 | S. cerevisiae deletion strains, locus YKL190W, strain CNB1, active compounds read low 0.99 | S. cerevisiae deletion strains, locus YLR039C, strain RIC1, active compounds read low 1.03 | S. cerevisiae deletion strains, locus YLR058C, strain SHM2 (second series), active compounds read low 0.985 | S. cerevisiae deletion strains, locus YLR085C, strain ARP6, active compounds read low 0.952 | S. cerevisiae deletion strains, locus YLR262C, strain YPT6, active compounds read low 0.992 | S. cerevisiae deletion strains, locus YML094W, strain GIM5, active compounds read low 0.98 | S. cerevisiae deletion strains, locus YMR219W, strain ESC1, active compounds read low 0.991 | S. cerevisiae deletion strains, locus YMR263W, strain SAP30, active compounds read low 0.984 | S. cerevisiae deletion strains, locus YMR307W, strain GAS1, active compounds read low 0.912 | S. cerevisiae deletion strains, locus YNL153C, strain GIM3, active compounds read low 0.994 | S. cerevisiae deletion strains, locus YNL298W, strain CLA4 (second series), active compounds read low 0.966 | S. cerevisiae deletion strains, locus YNL322C, strain KRE1, active compounds read low 0.995 | S. cerevisiae deletion strains, locus YNR030W, strain Alg12, active compounds read low 0.982 | S. cerevisiae deletion strains, locus YPL055C, strain LGE1, active compounds read low 0.982 | S. cerevisiae deletion strains, locus YPL241C, strain CIN2, active compounds read low 0.98 | S. cerevisiae deletion strains, locus YPR135W, strain CTF4, active compounds read low 0.836 | S. cerevisiae strains, strain wild type, active compounds read low 0.988

S=C(Nc1ccc(Cl)cc1)SCc1c(Cl)cccc1Cl
inactive: S. cerevisiae deletion strains, locus YAR019C, strain CDC15, active compounds read low 0.976 | S. cerevisiae deletion strains, locus YBL105C, strain PKC1, active compounds read low 0.984 | S. cerevisiae deletion strains, locus YBR135W, strain CKS1, active compounds read low 0.977 | S. cerevisiae deletion strains, locus YBR136W, strain MEC1, active compounds read low 0.996 | S. cerevisiae deletion strains, locus YBR160W, strain CDC28, active compounds read low 0.987 | S. cerevisiae deletion strains, locus YDL017W, strain CDC7, active compounds read low 0.984 | S. cerevisiae deletion strains, locus YDL028C, strain MPS1, active compounds read low 0.985 | [1] 0.993 | S. cerevisiae deletion strains, locus YDL108W, strain KIN28, active compounds read low 0.997 | S. cerevisiae deletion strains, locus YDL132W, strain cdc53, active compounds read low 0.979 | S. cerevisiae deletion strains, locus YDL214C, strain PRR2, active compounds read low 0.96 | S. cerevisiae deletion strains, locus YDR052C, strain DBF4, active compounds read low 0.989 | S. cerevisiae deletion strains, locus YDR054C, strain cdc34, active compounds read low 0.978 | S. cerevisiae deletion strains, locus YDR226W, strain ADK1, active compounds read low 0.983 | S. cerevisiae deletion strains, locus YDR477W, strain SNF1, active compounds read low 0.95 | S. cerevisiae deletion strains, locus YER123W, strain YCK3, active compounds read low 0.973 | S. cerevisiae deletion strains, locus YER133W, strain GLC7, active compounds read low 0.915 | S. cerevisiae deletion strains, locus YFL009W, strain cdc4, active compounds read low 0.977 | S. cerevisiae deletion strains, locus YFL029C, strain CAK1, active compounds read low 0.974 | S. cerevisiae deletion strains, locus YFR003C, strain YPI1, active compounds read low 0.984 | S. cerevisiae deletion strains, locus YFR019W, strain FAB1, active compounds read low 0.961 | S. cerevisiae deletion strains, locus YFR028C, strain CDC14, active compounds read low 0.971 | S. cerevisiae deletion strains, locus YGR040W, strain KSS1, active compounds read low 0.938 | S. cerevisiae deletion strains, locus YGR052W, strain FMP48, active compounds read low 1.06 | S. cerevisiae deletion strains, locus YGR092W, strain DBF2, active compounds read low 0.89 | [2] 0.996 | S. cerevisiae deletion strains, locus YHR079C, strain IRE1, active compounds read low 1.08 | S. cerevisiae deletion strains, locus YHR082C, strain KSP1, active compounds read low 1.03 | S. cerevisiae deletion strains, locus YHR205W, strain SCH9, active compounds read low 0.999 | S. cerevisiae deletion strains, locus YIL147C, strain SLN1, active compounds read low 0.992 | S. cerevisiae deletion strains, locus YJL095W, strain BCK1, active compounds read low 1.05 | S. cerevisiae deletion strains, locus YJL128C, strain PBS2, active compounds read low 0.967 | S. cerevisiae deletion strains, locus YJL157C, strain FAR1, active compounds read low 0.96 | S. cerevisiae deletion strains, locus YJR016C, strain ILV3, active compounds read low 0.973 | S. cerevisiae deletion strains, locus YJR066W, strain TOR1 (second series), active compounds read low 0.932 | S. cerevisiae deletion strains, locus YJR066W, strain TOR1, active compounds read low 1.02 | S. cerevisiae deletion strains, locus YKL048C, strain ELM1, active compounds read low 0.992 | S. cerevisiae deletion strains, locus YKL067W, strain YNK1, active compounds read low 0.972 | S. cerevisiae deletion strains, locus YKL101W, strain HSL1, active compounds read low 0.994 | S. cerevisiae deletion strains, locus YKL193C, strain SDS22, active compounds read low 0.978 | S. cerevisiae deletion strains, locus YKL203C, strain TOR2, active compounds read low 1.02 | S. cerevisiae deletion strains, locus YLR113W, strain HOG1, active compounds read low 1.09 | S. cerevisiae deletion strains, locus YLR133W, strain CKI1, active compounds read low 0.993 | S. cerevisiae deletion strains, locus YLR403W, strain SFP1, active compounds read low 0.95 | S. cerevisiae deletion strains, locus YML070W, strain DAK1, active compounds read low 0.957 | S. cerevisiae deletion strains, locus YMR001C, strain CDC5, active compounds read low 0.971 | S. cerevisiae deletion strains, locus YMR205C, strain PFK2 (second series), active compounds read low 0.987 | S. cerevisiae deletion strains, locus YMR277W, strain FCP1, active compounds read low 0.973 | S. cerevisiae deletion strains, locus YNL006W, strain LST8, active compounds read low 0.972 | S. cerevisiae deletion strains, locus YNL020C, strain ARK1, active compounds read low 0.983 | S. cerevisiae deletion strains, locus YNL161W, strain CBK1, active compounds read low 0.978 | S. cerevisiae deletion strains, locus YNL183C, strain NPR1, active compounds read low 1.03 | S. cerevisiae deletion strains, locus YNL207W, strain RIO2, active compounds read low 0.983 | S. cerevisiae deletion strains, locus YNL222W, strain SSU72, active compounds read low 0.976 | S. cerevisiae deletion strains, locus YNL307C, strain MCK1 (second series), active compounds read low 0.978 | S. cerevisiae deletion strains, locus YOL078W, strain AVO1, active compounds read low 0.979 | S. cerevisiae deletion strains, locus YOL136C, strain PFK27, active compounds read low 0.973 | S. cerevisiae deletion strains, locus YOR061W, strain CKA2, active compounds read low 0.955 | S. cerevisiae deletion strains, locus YOR119C, strain RIO1, active compounds read low 0.97 | S. cerevisiae deletion strains, locus YOR231W, strain MKK1, active compounds read low 1.06 | S. cerevisiae deletion strains, locus YOR329C, strain SCD5, active compounds read low 0.983 | S. cerevisiae deletion strains, locus YPL031C, strain PHO85, active compounds read low 0.956 | S. cerevisiae deletion strains, locus YPL153C, strain RAD53, active compounds read low 0.949 | S. cerevisiae deletion strains, locus YPL204W, strain HRR25, active compounds read low 0.939 | S. cerevisiae deletion strains, locus YPL209C, strain IPL1, active compounds read low 0.989 | S. cerevisiae deletion strains, locus YPL256C, strain CLN2, active compounds read low 1.08 | S. cerevisiae deletion strains, locus YPR025C, strain CCL1, active compounds read low 0.987 | S. cerevisiae deletion strains, locus YPR106W, strain ISR1, active compounds read low 0.994 | S. cerevisiae deletion strains, locus YPR111W, strain DBF20, active compounds read low 0.986 | S. cerevisiae deletion strains, strain NNK1, active compounds read low 0.999 | S. cerevisiae deletion strains, strain TSCII, active compounds read low 0.981
